Assay results from PubChem BioAssay (NCATS).
Results filed as inconclusive are left out. Entries that show only a call come without a potency. The source made the active and inactive calls. The call rests on the fitted dose curve; tested in HEK293 reporter line.

Assay: qHTS for Inhibitors of the Functional Ribonucleoprotein Complex (vRNP) of Lassa (LASV) Arenavirus: LASV Primary Screen - GLuc reporter signal (AID 1347082); further: nearly all actives have a fitted effect of over 60% in size
Conditions: LASV minigenome vRNP, Gaussia luciferase reporter; series mostly up to 57.5 µM
For `CSc1ccc(/C=C2/C(C)=C(CC(=O)O)c3cc(F)ccc32)cc1`, the Potency was “inactive”. For `C[N+]1(C)CCC(=C(c2ccccc2)c2ccccc2)CC1`, the Potency was “inactive”. For `CCC(=O)c1ccc2c(c1)N(CCCN(C)C)c1ccccc1S2`, the Potency was “inactive”. In the case of `CC(C)(C)CC(=O)OCC(=O)[C@@]1(O)CC[C@H]2[C@@H]3CCC4=CC(=O)C=C[C@]4(C)[C@H]3[C@@H](O)C[C@@]21C`, the Potency is reported as “inactive”. For `C/C=C(/C(=C/C)c1ccc(OC(C)=O)cc1)c1ccc(OC(C)=O)cc1`, the Potency was “inactive”. In the case of `O=C1OC2(c3ccc(O)cc3Oc3cc(O)ccc32)c2ccccc21`, the Potency is reported as “inactive”. For `Cc1nnc(C(=O)NC(C)(C)c2nc(C(=O)NCc3ccc(F)cc3)c(O)c(=O)n2C)o1`, the Potency was “inactive”. For `CCCCC(=O)O[C@]1(C(=O)CO)CC[C@H]2[C@@H]3CCC4=CC(=O)CC[C@]4(C)[C@H]3[C@@H](O)C[C@@]21C`, the Potency was “inactive”. With `Cc1nc(C2CCCCC2)c(-c2ccc(S(N)(=O)=O)c(F)c2)o1` the Potency was “inactive”. With `CCc1ccc(C(=O)C(C)CN2CCCCC2)cc1` (stereo not given) the Potency was “inactive”. With `CC(Cc1cccc(C(F)(F)F)c1)NCCOC(=O)c1ccccc1` (stereo not given) the Potency was “inactive”. With `Cn1c(=O)c2c(ncn2CC2OCCO2)n(C)c1=O` the Potency was “inactive”. With `Nc1ccncc1N` the Potency was “inactive”. In the case of `NCCNC(=O)c1ccc(Cl)cn1`, the Potency is reported as “inactive”. For `CCCCCCCC/C=C\CCCCCCCCN`, the Potency was “inactive”. With `CCOc1ccc2nc(S(N)(=O)=O)sc2c1` the Potency was “inactive”. With `Nc1cc(C(F)(F)F)ccc1S` the Potency was “inactive”. For `Nc1ccn([C@H]2CC[C@@H](CO)O2)c(=O)n1`, the Potency was “inactive”. With `CCCCC[C@H](O)C=C[C@H]1[C@H](O)CC(=O)[C@H]1CC=CCCCC(=O)O` the Potency was “inactive”. For `COc1cc(NS(=O)(=O)c2ccc(N)cc2)ncn1`, the Potency was “inactive”. For `CN(Cc1cc(Br)cc(Br)c1N)C1CCCCC1`, the Potency was “inactive”. In the case of `COc1ccc(S(=O)(=O)N2c3ccc(Cl)cc3[C@@](O)(c3ccccc3Cl)[C@H]2C(=O)N2CCC[C@@H]2C(N)=O)cc1OC`, the Potency is reported as “inactive”. With `CC[C@H](c1ccc(O)cc1)[C@@H](CC)c1ccc(O)cc1` the Potency was “inactive”. For `Clc1ccc2c(c1)CCc1cccnc1C2=C1CCNCC1`, the Potency was “inactive”. In the case of `CCC1(c2cnc[nH]2)Cc2ccccc2C1`, the Potency is reported as “inactive”. With `Nc1c(CC(=O)O)cccc1C(=O)c1ccc(Br)cc1` the Potency was “inactive”. For `O=S1(=O)OC(c2ccc(O)cc2)(c2ccc(O)cc2)c2ccccc21`, the Potency was “inactive”. In the case of `c1ccc(CN(CC2=NCCN2)c2ccccc2)cc1`, the Potency is reported as “inactive”. For `C[C@@H](CN(C)C)CN1c2ccccc2Sc2ccccc21`, the Potency was “inactive”. For `C/C(=C(/OCCOc1ccc(Cl)cc1)c1ccc(Cl)cc1Cl)n1ccnc1`, the Potency was “inactive”. With `Cc1ccc(O)cc1` the Potency was “inactive”. In the case of `CCC(CN)=C(c1ccccc1)c1ccccc1`, the Potency is reported as “inactive”. In the case of `CCCCCOc1ccccc1/C(=C\SC)n1ccnc1`, the Potency is reported as “inactive”. In the case of `O=C(CCCCC(=O)Nc1c(I)cc(I)c(C(=O)O)c1I)Nc1c(I)cc(I)c(C(=O)O)c1I`, the Potency is reported as “inactive”. In the case of `O=C(c1cc(O)c(O)c(O)c1)c1ccc(O)c(O)c1O`, the Potency is reported as “inactive”. In the case of `CCc1oc2ccccc2c1C(=O)c1cc(Br)c(O)c(Br)c1`, the Potency is reported as “inactive”. For `NC(N)=NCCC[C@H](N)C(=O)O`, the Potency was “inactive”. With `CN1CCC(=C2c3ccccc3Sc3ccccc32)CC1` the Potency was “inactive”. With `O=C(OCC(COC(=O)c1cccnc1)(COC(=O)c1cccnc1)COC(=O)c1cccnc1)c1cccnc1` the Potency was “inactive”. In the case of `CC(=O)[C@@]1(O)CC[C@H]2[C@@H]3C[C@H](C)C4=CC(=O)CC[C@]4(C)[C@H]3CC[C@@]21C`, the Potency is reported as “inactive”.

Assay: qHTS for Inhibitors of the Functional Ribonucleoprotein Complex (vRNP) of Lassa (LASV) Arenavirus: Viability assay - alamar blue signal for LASV Primary Screen (AID 1347083); further: nearly all actives have a fitted effect of over 80% in size
Conditions: cell viability, alamar blue fluorescence (LASV minigenome counter-screen); series mostly up to 57.5 µM
In the case of `CSc1ccc(/C=C2/C(C)=C(CC(=O)O)c3cc(F)ccc32)cc1`, the Potency is reported as “inactive”. With `C[N+]1(C)CCC(=C(c2ccccc2)c2ccccc2)CC1` the Potency was “inactive”. With `CCC(=O)c1ccc2c(c1)N(CCCN(C)C)c1ccccc1S2` the Potency was “inactive”. In the case of `CC(C)(C)CC(=O)OCC(=O)[C@@]1(O)CC[C@H]2[C@@H]3CCC4=CC(=O)C=C[C@]4(C)[C@H]3[C@@H](O)C[C@@]21C`, the Potency is reported as “inactive”. In the case of `C/C=C(/C(=C/C)c1ccc(OC(C)=O)cc1)c1ccc(OC(C)=O)cc1`, the Potency is reported as “inactive”. With `O=C1OC2(c3ccc(O)cc3Oc3cc(O)ccc32)c2ccccc21` the Potency was “inactive”. In the case of `Cc1nnc(C(=O)NC(C)(C)c2nc(C(=O)NCc3ccc(F)cc3)c(O)c(=O)n2C)o1`, the Potency is reported as “inactive”. For `CCCCC(=O)O[C@]1(C(=O)CO)CC[C@H]2[C@@H]3CCC4=CC(=O)CC[C@]4(C)[C@H]3[C@@H](O)C[C@@]21C`, the Potency was “inactive”. For `Cc1nc(C2CCCCC2)c(-c2ccc(S(N)(=O)=O)c(F)c2)o1`, the Potency was “inactive”. With `CCc1ccc(C(=O)C(C)CN2CCCCC2)cc1` (stereo not given) the Potency was “inactive”. With `CC(Cc1cccc(C(F)(F)F)c1)NCCOC(=O)c1ccccc1` (stereo not given) the Potency was “inactive”. With `Cn1c(=O)c2c(ncn2CC2OCCO2)n(C)c1=O` the Potency was “inactive”. In the case of `Nc1ccncc1N`, the Potency is reported as “inactive”. With `NCCNC(=O)c1ccc(Cl)cn1` the Potency was “inactive”. In the case of `CCCCCCCC/C=C\CCCCCCCCN`, the Potency is reported as “inactive”. With `CCOc1ccc2nc(S(N)(=O)=O)sc2c1` the Potency was “inactive”. In the case of `Nc1cc(C(F)(F)F)ccc1S`, the Potency is reported as “inactive”. In the case of `Nc1ccn([C@H]2CC[C@@H](CO)O2)c(=O)n1`, the Potency is reported as “inactive”. With `CCCCC[C@H](O)C=C[C@H]1[C@H](O)CC(=O)[C@H]1CC=CCCCC(=O)O` the Potency was “inactive”. With `COc1cc(NS(=O)(=O)c2ccc(N)cc2)ncn1` the Potency was “inactive”. For `CN(Cc1cc(Br)cc(Br)c1N)C1CCCCC1`, the Potency was “inactive”. In the case of `COc1ccc(S(=O)(=O)N2c3ccc(Cl)cc3[C@@](O)(c3ccccc3Cl)[C@H]2C(=O)N2CCC[C@@H]2C(N)=O)cc1OC`, the Potency is reported as “inactive”. For `CC[C@H](c1ccc(O)cc1)[C@@H](CC)c1ccc(O)cc1`, the Potency was “inactive”. In the case of `Clc1ccc2c(c1)CCc1cccnc1C2=C1CCNCC1`, the Potency is reported as “inactive”. For `CCC1(c2cnc[nH]2)Cc2ccccc2C1`, the Potency was “inactive”. For `Nc1c(CC(=O)O)cccc1C(=O)c1ccc(Br)cc1`, the Potency was “inactive”. With `O=S1(=O)OC(c2ccc(O)cc2)(c2ccc(O)cc2)c2ccccc21` the Potency was “inactive”. With `c1ccc(CN(CC2=NCCN2)c2ccccc2)cc1` the Potency was “inactive”. With `C[C@@H](CN(C)C)CN1c2ccccc2Sc2ccccc21` the Potency was “inactive”. With `C/C(=C(/OCCOc1ccc(Cl)cc1)c1ccc(Cl)cc1Cl)n1ccnc1` the Potency was “inactive”. In the case of `Cc1ccc(O)cc1`, the Potency is reported as “inactive”. For `CCC(CN)=C(c1ccccc1)c1ccccc1`, the Potency was “inactive”. In the case of `CCCCCOc1ccccc1/C(=C\SC)n1ccnc1`, the Potency is reported as “inactive”. In the case of `O=C(CCCCC(=O)Nc1c(I)cc(I)c(C(=O)O)c1I)Nc1c(I)cc(I)c(C(=O)O)c1I`, the Potency is reported as “inactive”. For `O=C(c1cc(O)c(O)c(O)c1)c1ccc(O)c(O)c1O`, the Potency was “inactive”. With `CCc1oc2ccccc2c1C(=O)c1cc(Br)c(O)c(Br)c1` the Potency was “inactive”. In the case of `NC(N)=NCCC[C@H](N)C(=O)O`, the Potency is reported as “inactive”. In the case of `CN1CCC(=C2c3ccccc3Sc3ccccc32)CC1`, the Potency is reported as “inactive”. In the case of `O=C(OCC(COC(=O)c1cccnc1)(COC(=O)c1cccnc1)COC(=O)c1cccnc1)c1cccnc1`, the Potency is reported as “inactive”. With `CC(=O)[C@@]1(O)CC[C@H]2[C@@H]3C[C@H](C)C4=CC(=O)CC[C@]4(C)[C@H]3CC[C@@]21C` the Potency was “inactive”.
